Tau fibril ThT = tau fibrillization inhibition (ThT binding); recombinant tau K18 P301L, heparin-induced fibrillization, ThT fluorescence; Potency, µM (doses to about 57.4 µM), inactives show top-dose activity, negative = inhibition, hits mostly inhibitors; 270,000 compounds, 2.1% hits; also: potency is read from the fitted curve at half-maximal effect; nearly all actives have a fitted effect of over 55% in size
Target sequence (P10636 561-689 P618L limits assumed): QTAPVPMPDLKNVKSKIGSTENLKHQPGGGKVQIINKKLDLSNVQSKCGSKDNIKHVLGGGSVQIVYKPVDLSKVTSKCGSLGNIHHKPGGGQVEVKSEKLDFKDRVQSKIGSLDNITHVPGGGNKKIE
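ThT emission at 510 nm, taken 1 hr after adding 30 uM dye, quantifies aggregates formed when 20 uM heparin acts on human tau K18 P301L for 6 hr at 37 C.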
FBPA coupling cs = coupling enzyme interference in Giardia aldolase counter-screen; coupling enzyme system counterscreen, AmpLite Red fluorescence; activity change, negative = inhibition, % at 58.2 µM, hits read low; 290,000 compounds, 0.67% hits; in the data active = activity change below about -30%
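Counterscreen lacking aldolase: glyceraldehyde-3-phosphate coupling-enzyme reagent preincubated 10 min at RT with compound (at 57.5 uM final), then substrate/coupling system with AmpLite Red added; fluorescence read at 525/598 nm after 20 min RT.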
Sfp PPTase inh = blocks B. subtilis Sfp PPTase activity. Q9F4F7. Biochemical Sfp PPTase activity, qHTS. Potency, µM, without a hit: largest response in the series, negative = inhibition, most hits filed as inhibitors. 310,000 compounds, 3.5% hits. AID 1490;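 also: the enzyme is Sfp with the accession as filed and its product quenches rhodamine fluorescence; potency is read from the fitted curve at half-maximal effect; 0% = enzyme reaction without inhibitor and -100% = no enzyme wells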
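After 15 min at room temperature with compound, 15 nM Sfp received 5 uM rhodamine-CoA plus 12.5 uM BHQ-2-ybbR (50 mM Hepes pH 7.6, 10 mM MgCl2). Rate came from the fluorescence difference over 30 min, ex 525/em 598 nm.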
G9a inh = G9a (human) methyltransferase inhibition. Q96KQ7. G9a H3K9 monomethylation, AlphaScreen, 2 h. Potency, µM (doses to about 102 µM), without a hit: top-dose activity, negative = inhibition, actives largely listed as inhibitors. 350,000 compounds, 8.8% hits. AID 504332; also: potency is read from the fitted curve at half-maximal effect; nearly all actives have a fitted effect of over 75% in size
Target sequence (Q96KQ7 913-1193 limits assumed): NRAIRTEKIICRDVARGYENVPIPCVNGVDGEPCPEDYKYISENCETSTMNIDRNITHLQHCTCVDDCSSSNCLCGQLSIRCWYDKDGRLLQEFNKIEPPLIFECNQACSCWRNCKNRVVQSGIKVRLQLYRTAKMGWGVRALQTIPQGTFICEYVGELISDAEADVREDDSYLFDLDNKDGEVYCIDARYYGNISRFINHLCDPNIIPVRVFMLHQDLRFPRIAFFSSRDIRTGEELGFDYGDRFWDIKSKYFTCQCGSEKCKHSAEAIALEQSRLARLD
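G9a (20 nM) was preincubated 15 min with compound, then reacted 2 h at room temperature with 500 nM biotin-H3K9 peptide and 20 µM SAM. Monomethyl-H3K9 detected by AlphaScreen using anti-H3K9me1 antibody.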
Tau fluor cs = counter-screen for tau fibril formation inhibitors; Potency, µM (highest dose often 57.7 µM), for inactives: at the top dose activity change, negative = decrease; 280,000 compounds, 0.93% hits; tau K18 P301L Alexa594 fluorescence, heparin fibrillization; also: potency is read from the fitted curve at half-maximal effect; nearly all actives have a fitted effect of over 55% in size
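Human tau K18 P301L (15 uM unlabeled, 0.24 uM Alexa 594-labeled) in 100 mM sodium acetate pH 7 with 20 uM heparin, 6 hr at 37 C. ThT 30 uM added, 1 hr ambient; Alexa 594 FP and total fluorescence read at 555/632 nm.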
Tau FP inhib = tau fibrillization inhibition (FP) | Potency, µM (doses to about 57.7 µM), for inactives: at the top dose activity, negative = inhibition, usual class: inhibitors | AID 1468 | 280,000 compounds, 0.39% hits | K18 P301L tau heparin fibrillization, Alexa594 FP, 6 h; also: potency is read from the fitted curve at half-maximal effect; nearly all actives have a fitted effect of over 55% in size
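Compound effects on tau fibrillization are measured by Alexa 594 fluorescence polarization (ex 555, em 632 nm). K18 P301L tau is used at 15 uM with 0.24 uM labeled tracer, and 20 uM heparin induces aggregation over 6 hr at 37 C.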
An asterisk follows results filed as active; ? = inconclusive; . = no result shown; ! = not active in a repeat; [ ] = remark or other dose. The list is not random: actives were taken first. Their share in the collection is about 11%. Unless noted, calls follow the shape of the dose curve; as a rule, active = well fitted curve in the direction sought with a large enough effect; inconclusive = small, poorly fitted or top-dose-only effect, or another doubt; inactive = no such curve, though single readings can be large; an effect the other way counts as inactive or inconclusive. Unless noted, % is scaled to controls: 0 for no effect and ±100 for the full control effect.

SMILES	Tau fibril ThT	FBPA coupling cs	Sfp PPTase inh	G9a inh	Tau fluor cs	Tau FP inhib
CCCCN(CC)C(=O)Nc1ccc2c(c1)N(C)C(=O)c1ccccc1S2	-27.8%	.	.	-37.4%[59 µM]	?	?
COc1ccccc1NC(=O)C1=C(C)Nc2nc(SCc3ccccc3Cl)nn2C1c1ccccn1 (centres undefined)	-6.6%	.	.	-27.9%[59 µM]	-12.3%	-9.2%
Cc1cccc(N2C(S)=C(C#N)C(=O)NC23CCCCC3)c1	31.6µM*	4.6	79.4µM*	?	-25.3%	?
COC(=O)c1ccc(NC(=O)CC2C(=O)N(c3cccc(OC)c3)C(=O)N2Cc2cccs2)cc1 (centres undefined)	0.2%	.	.	-5.2%[59 µM]	?	-13.9%
COc1cc(/C=N/N2CCCCC2)cc(OC)c1O	.	-14.5	44.7µM*	22.4µM*	.	.
CC(=O)Nc1ccc(S(=O)(=O)NNC(=O)COc2cccc(C)c2)cc1	-1.9%	3.0	79.4µM*	6.31µM*	-0.3%	1.4%
Cc1cc(C)cc(N(CC(=O)NCCSCc2ccccc2)S(C)(=O)=O)c1	-0.6%	1.2	2.4%	5.4%[12.7 µM]	-2.0%	13.7%
Cc1cc(C(=O)N(C)CC(=O)Nc2ccc(F)c(F)c2F)no1	.	.	3.4%	13.0%[12.7 µM]	.	.
N#Cc1cccc(NC(=O)Cn2nc(Cc3ccncc3)c3ccccc3c2=O)c1	-9.2%	.	.	-28.4%[59 µM]	-19.8%	-10.1%
O=C(CSc1ccc2nnc(CCNS(=O)(=O)c3ccccc3)n2n1)Nc1ccccc1C(F)(F)F	-0.7%	.	.	-31.8%[59 µM]	-4.4%	2.3%
C#CCOC(=O)Nc1cccn(Cc2c(Cl)cccc2Cl)c1=O	2.9%	-7.6	5.9%	-36.7%	-3.8%	-2.4%
C=CCCCCCCCCCCCc1ccco1	-19.6%	6.3	?	.	0.6%	-0.6%
COc1ccc(-n2nc([N+](=O)[O-])c(=NCc3ccco3)n2O)cc1	10µM*	0.0	-27.8%	?	-28.5%	1.0%
O=S(=O)(c1ccc(Cl)nc1)N1CCCCC1	.	2.8	15.9%	0.2%	.	.
Oc1c(Br)cc(Cl)cc1C=Nc1ccccc1Br	-6.6%	-1.0	-24.7%	3.98µM*	-6.8%	-1.3%
COc1cc2[nH]c(=S)n(NC(=O)CC(C)C)c(=O)c2cc1OC	7.8%	1.3	?	3.98µM*	-1.6%	-6.8%
C=CCNc1nc(-c2cccs2)c(CC(=O)O)s1	-16.4%	3.9	-8.1%	-4.5%[12.7 µM]	-24.1%	-13.7%
COc1ccc(/C(C)=N/NC(=O)c2cc(C)[nH]n2)c(OC)c1	.	1.5	6.6%	7.5%	.	.
C=CCNC(=S)N1CCN(CCN=CC2=C(O)CC(c3cccs3)CC2=O)CC1 (centres undefined)	-15.0%	6.8	16.5%	0.5%	-16.8%	-1.4%
CC(=O)Oc1ccc(C(=O)NCc2ccco2)cc1	.	-0.3	8.6%	9.7%	.	.
O=C1NC(=O)c2cc(Nc3ccccc3)c(Nc3ccccc3)cc21	14.1µM*	1.9	6.5%	21.2µM*!	14.1µM*[quencher]	-0.1%
CCc1ccc(CNc2ccc(N3CCN(C(C)=O)CC3)cc2)cc1	?	-12.4	35.5µM*	?	-19.9%	-4.1%
Cc1n[nH]c(=S)n(/N=C/c2cccs2)c1=O	-17.5%	-0.3	?	8.0%	-18.3%	-13.6%
CC1CCCN(c2ncnc3c2cnn3-c2ccccc2)C1 (centres undefined)	?	-5.0	89.1µM*	43.0%[59 µM]	-13.0%	-5.8%
O=C(COCc1cc(-c2ccc(F)cc2)on1)Nc1cccc(C(F)(F)F)c1	-17.8%	.	.	-38.0%[59 µM]	?	?
SMILES	Tau fibril ThT	FBPA coupling cs	Sfp PPTase inh	G9a inh	Tau fluor cs	Tau FP inhib
Cc1cccc(C)c1NC(=O)Cn1cc(C(=O)C2CC2)c2ccccc21	?	.	.	0.1%[59 µM]	-6.4%	?
COc1cccc2c1Oc1ncccc1N(C(=O)CCC(=O)NCc1ccc(C)cc1)C2	-7.1%	0.5	14.1%	5.62µM*!	-9.0%	-2.7%
Oc1ccc2ccccc2c1/C=N/c1nccs1	?	.	?	?	-7.9%	-13.6%
C=CC#CC1(O)CC(C)[N+](C)(C)CC1C (centres undefined)	0.5%	-0.7	39.8µM*	28.2µM*	-3.2%	-0.7%
COc1ccc(Nc2sc(C(=O)Nc3cccc(Cl)c3)c(N)c2C(=O)Nc2ccccc2OC)cc1	?	-0.2	5.7%	-7.4%[59 µM]	11.2µM*[quencher]	13.8%
Cc1cc2cc(CN(CCCN3CCOCC3)C(=O)NC3CCCCC3)c(=O)[nH]c2cc1C	1.6%	-21.0	44.7µM*	14.1µM*	0.6%	-3.7%
COC(=O)C1=C(C)N=c2s/c(=C3\C(=O)Nc4ccccc43)c(=O)n2C1c1ccccc1 (centres undefined)	?	2.6	1.4%	7.94µM*	?	18.6%
O=c1[nH]c(=O)n(Cc2ccccc2)c2nc(-c3ccco3)cc(C(F)(F)F)c12	-14.5%	2.6	-6.7%	-5.3%[59 µM]	-5.2%	3.3%
COc1cc(C(=O)NCc2ccc3[nH]c(C)cc3c2)cc(OC)c1OC	-2.9%	-1.8	10.4%	?	-14.0%	10.3%
CC(C)=NNc1nc2c(c(=O)n(C)c(=O)n2C)n1C	?	-5.5	22.4µM*	.	-24.9%	-8.8%
O=C(Cn1cnc2ccccc21)N/N=C/c1cccnc1	-0.6%	2.7	22.5%	-21.4%	-5.0%	2.8%
Cc1ccc(NC(=S)NC(=O)C2CCCC2)cc1C	.	.	-6.5%	35.5µM*	.	.
COc1ccc(C)cc1NC(=O)CN1CCN(C/C=C/c2ccccc2)CC1	-12.7%	-5.0	89.1µM*	?	-0.6%	-1.4%
COc1ccc(C2C3=C(CCCC3=O)Nc3ccc4ncccc4c32)cc1OC (centres undefined)	?	1.5	-18.0%	50.1µM*	-18.5%	3.9%
O=C(COc1ccc2c(-c3ccccc3)cc(=O)oc2c1)NCC(O)c1ccccc1 (centres undefined)	.	2.9	24.2%	.	.	.
CCn1c(-c2cc(-c3ccc(C)c(C)c3)nc3ccccc23)n[nH]c1=S	-17.3%	-2.6	-20.1%	39.8µM*	?	?
COc1ccc(NC(=O)C2CCCN(C(=O)c3cnn(-c4ccccc4)c3-n3cccc3)C2)cc1 (centres undefined)	-6.9%	.	.	4.0%[59 µM]	-10.5%	-6.1%
Cc1cc(=O)oc2cc(OCC(=O)Nc3ccc(N4CCC(C)CC4)cc3)ccc12	.	1.0	16.2%	?	.	.
COc1ccc(-c2nc(CSCC(=O)NC3CCCc4ccccc43)c(C)o2)cc1OC (centres undefined)	?	-6.8	-10.6%	44.7µM*	-14.9%	3.3%
Cc1ccc(C)c(N2CCN(C(=O)c3cnn(-c4ccccc4Cl)c3C3CCN(C(=O)OC(C)(C)C)CC3)CC2)c1	-15.3%	.	.	-35.9%[59 µM]	-6.5%	5.5%
N#Cc1ccc2c(c1)C[C@]1(CCCCN3C(=O)c4ccccc4C3=O)Oc3c(c(=O)oc4ccccc34)C2O1	.	1.1	3.6%	12.2%[2.33 µM]	.	.
COc1cccc(CN2CCN(C(=O)c3ccco3)CC2)c1	.	0.4	?	20µM*	.	.
